Values joined by “and” are separate entries in the source; they are usually repeats but may differ in a detail not shown here. Equal entries are not always repeated. A structure can be active in one record and inactive in another. Active and inactive are the calls of the source.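 The calls were made as follows, unless noted: active = thallium flux through the channel raised or lowered by more than 3 SD from vehicle-only wells, actives on both sides; inactive = the rest.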
Columns and labels:
[1] = Wnt pathway potentiators raising nuclear beta-catenin – imaging, WNT3A-conditioned medium, mouse C2C12, NPC library, primary screen (AID 1117326; in the data active = nuclear beta-catenin stimulation mostly above about 4.2%, no sharp cut-off; inactive = mostly below about 10%); details: stronger effect = higher value
[2] = stimulators of insulin release from INS-1E, primary screen, cell-based, 5 mM glucose, NPC library (AID 1117329;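 active = compound raises insulin release from rat beta cells at 5 mM glucose, no numeric limit stated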); details: rat INS-1E insulin secretion, at 10 µM, stronger effect = higher value
[3] = growth inhibition of GSK3B-pretreated HCT116 cells – cell-based, CellTiter-Glo, 0.2 to 20 µM (AID 1117336;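 active = compounds lowering colon cancer cell viability after pretreatment blocking the GSK3B kinase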); details: HCT116 viability after GSK3B inhibitor, at 20 µM, stronger effect = higher value
[4] = inhibition of endothelial tube formation, primary screen, imaging, VEGF stimulated, CD31 staining, tube area, NPC library (AID 1117340;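 active = compound that reduces growth-factor-driven endothelial tube area in a mixed cell culture, no cutoff stated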); details: VEGF-stimulated ADSC/ECFC co-culture, at 10 µM, stronger effect = higher value
[5] = GLP1 release stimulators, primary, NCI-H716, NPC library (AID 1117341;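 active = compound raises GLP1 secretion from the human gut endocrine cells, with no numeric limit stated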); details: NCI-H716 cells, at 10 µM, stronger effect = higher value
[6] = HCT116 colon cancer cell growth inhibition, primary screen, CellTiter-Glo luminescence, NPC library (AID 1117342;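 active = compounds that lower survival of HCT116 colon cancer cells in the luminescence readout, no numeric limit stated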); details: at 20 µM (top of the series)
[7] = reduced SW480 viability measured with CellTiter-Glo, NPC library, primary (AID 1117343;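 active = compounds that lower viability of the colon cancer cells in the luminescence readout, with no numeric limit stated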); details: CellTiter-Glo luminescence; at 20 µM (top of the series)
[8] = NPC library primary testing for decreased DLD-1 cell viability via CellTiter-Glo (AID 1117346;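 active = compounds that lower survival of DLD-1 colon cancer cells in the luminescence readout, no cutoff given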); details: DLD-1 viability, CellTiter-Glo luminescence; at 20 µM (top of the series)
[9] = biological target: 6-phosphogluconate dehydrogenase, decarboxylating (Homo sapiens) (UniProt P52209); test: inhibition of human phosphogluconate dehydrogenase – biochemical, recombinant enzyme, NADPH absorbance, primary screen (AID 1159550;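 active = at least 20% inhibition of 6-phosphogluconate dehydrogenase activity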); details: recombinant 6PGD, NADPH absorbance 341 nm; at 10 µM; stronger effect = higher value
[10] = EMT-state selective cytotoxicity in co-culture – imaging, PC-3E GFP, TEM4-18 mCherry, primary screen (AID 1345086;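 active = compounds killing one labelled cell type while sparing the other, by normalised counts and ratio limits, not self-fluorescent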;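 as to all read-outs here: cells exposed to compound for 72 h before imaging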;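 as to red/green cell ratio (normalised): normalised mesenchymal count divided by normalised epithelial count so high means epithelial killing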); details: PC-3E GFP / TEM4-18 mCherry co-culture, imaging cell counts, at 1 µM; for red/green cell ratio (normalised): actives lie on both sides, counts scaled to control wells, 1 = unselective
[11] = viability loss with induced miR-34 in A549 – imaging, A549 dox-inducible miR-34, nuclei and caspase counts, primary screen (AID 1347080;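 active = compounds whose cell count with miR-34 switched on is under 0.7 times the count with it off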); details: A549 miR-34 inducible, Hoechst nuclei count, 48 h
[12] = MELAS cybrid and Rieske KO viability enhancers – cell-based, MELAS cybrids, Rieske KO mouse fibroblasts, CellTiter-Glo, primary screen (AID 1508586;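 active = mean z-score across replicates of 1.96 or higher in either the MELAS or the Rieske mutant cell line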;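 also: z relative to plate mean and SD of compound and empty wells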); details: low glucose
[13] = biological target: NAD(+) hydrolase SARM1 (Homo sapiens) (UniProt Q6SZW1); test: blocking NAD cleavage by SARM1 SAM-TIR – cell lysate, NAD-Glo luminescence (AID 1508614;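 active = compound whose remaining NAD level is above about 45 nM, limit read from the data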;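 also: higher remaining NAD means stronger inhibition of SARM1 NADase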); details: SAM-TIR HEK293T lysate NADase, at 1 µM, stronger effect = higher value
[14] = biological target: Mitogen-activated protein kinase 7 (Homo sapiens) (UniProt Q13164); test: Gal4-ERK5 driven luciferase induction – cell-based, HTS, primary screen (AID 1508626;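 active = luciferase signal above three times the same-plate solvent-only control wells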;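 also: luciferase driven by Gal4-ERK5 fusion binding five Gal4 sites before minimal TATA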); details: HeLa Gal4-ERK5 transactivation, 18 h, at 5 µM, stronger effect = higher value
[15] = test system: F380Y; test: BK channel mutant inhibitors and activators – cell-based, U2OS BacMam, thallium flux, beta subunits, selectivity assay, profiling panel (AID 1259406); details: U2OS BacMam BK variants, at 30 µM;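 also: initial slope of Thallos dye fluorescence rise after thallium is added; log ratio against the mean of 0.3% DMSO vehicle wells on the same plate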
[16] = test system: F380Y/beta2Delta; test: as above; details: U2OS BacMam BK variants, at 30 µM
[17] = biological target: Calcium-activated potassium channel subunit alpha-1 (Homo sapiens) + Leucine-rich repeat-containing protein 26 (Homo sapiens) (UniProt Q12791+Q2I0M4); test: as above; details: U2OS BacMam BK variants, F380Y/Slo1WT/gamma1, at 30 µM
[18] = test system: R275C; test: as above; details: U2OS BacMam BK variants, at 30 µM
[19] = test system: R275C/beta1; test: as above; details: U2OS BacMam BK variants, at 30 µM
[20] = test system: R275C/beta2Delta; test: as above; details: U2OS BacMam BK variants, at 30 µM
[21] = measured here: epithelial PC-3E GFP cell survival
[22] = measured here: mesenchymal TEM4-18 mCherry cell survival
[23] = measured here: relative caspase fold change +Dox/-Dox
[24] = measured here: total cells with miR-34 induction, stronger effect = lower value
[25] = MELAS cybrid survival, CellTiter-Glo 48 h, stronger effect = higher value
[26] = Rieske KO mouse fibroblast survival, CellTiter-Glo 72 h

Sequence of Calcium-activated potassium channel subunit alpha-1 (Homo sapiens) + Leucine-rich repeat-containing protein 26 (Homo sapiens) (Q2I0M4 whole entry, looked up, one chain of several): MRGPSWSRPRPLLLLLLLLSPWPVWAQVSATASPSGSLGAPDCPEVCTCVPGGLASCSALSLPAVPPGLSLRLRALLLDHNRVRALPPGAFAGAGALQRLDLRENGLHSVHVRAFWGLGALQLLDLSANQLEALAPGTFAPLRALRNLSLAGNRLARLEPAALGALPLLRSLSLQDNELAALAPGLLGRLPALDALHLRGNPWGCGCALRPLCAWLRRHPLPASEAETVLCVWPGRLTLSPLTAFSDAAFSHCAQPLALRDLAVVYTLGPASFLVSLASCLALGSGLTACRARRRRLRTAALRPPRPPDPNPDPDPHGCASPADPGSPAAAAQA
Sequence of Mitogen-activated protein kinase 7 (Homo sapiens) (Q13164 whole entry, looked up, the tested form may be a part): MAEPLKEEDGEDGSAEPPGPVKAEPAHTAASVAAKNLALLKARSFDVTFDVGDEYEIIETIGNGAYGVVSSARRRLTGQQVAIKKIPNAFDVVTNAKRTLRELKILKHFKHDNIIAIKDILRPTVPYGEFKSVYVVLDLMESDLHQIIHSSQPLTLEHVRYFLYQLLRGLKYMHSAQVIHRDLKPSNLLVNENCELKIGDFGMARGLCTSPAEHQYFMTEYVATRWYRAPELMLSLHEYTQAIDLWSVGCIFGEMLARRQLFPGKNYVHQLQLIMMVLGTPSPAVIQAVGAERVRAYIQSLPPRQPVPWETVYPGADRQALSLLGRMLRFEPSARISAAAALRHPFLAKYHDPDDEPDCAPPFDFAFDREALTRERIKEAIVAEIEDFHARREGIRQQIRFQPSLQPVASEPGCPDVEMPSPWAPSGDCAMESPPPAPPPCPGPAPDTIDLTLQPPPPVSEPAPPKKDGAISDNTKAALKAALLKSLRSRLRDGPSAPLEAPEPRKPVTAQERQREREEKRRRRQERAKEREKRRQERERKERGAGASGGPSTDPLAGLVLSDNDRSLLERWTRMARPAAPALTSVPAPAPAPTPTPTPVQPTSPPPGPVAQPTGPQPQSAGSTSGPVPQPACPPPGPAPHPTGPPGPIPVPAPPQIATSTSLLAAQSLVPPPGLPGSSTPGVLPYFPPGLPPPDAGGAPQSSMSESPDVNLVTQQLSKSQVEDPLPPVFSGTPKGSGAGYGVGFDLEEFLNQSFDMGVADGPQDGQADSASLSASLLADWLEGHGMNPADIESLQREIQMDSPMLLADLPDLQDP
Sequence of NAD(+) hydrolase SARM1 (Homo sapiens) (Q6SZW1 whole entry, looked up, the tested form may be a part): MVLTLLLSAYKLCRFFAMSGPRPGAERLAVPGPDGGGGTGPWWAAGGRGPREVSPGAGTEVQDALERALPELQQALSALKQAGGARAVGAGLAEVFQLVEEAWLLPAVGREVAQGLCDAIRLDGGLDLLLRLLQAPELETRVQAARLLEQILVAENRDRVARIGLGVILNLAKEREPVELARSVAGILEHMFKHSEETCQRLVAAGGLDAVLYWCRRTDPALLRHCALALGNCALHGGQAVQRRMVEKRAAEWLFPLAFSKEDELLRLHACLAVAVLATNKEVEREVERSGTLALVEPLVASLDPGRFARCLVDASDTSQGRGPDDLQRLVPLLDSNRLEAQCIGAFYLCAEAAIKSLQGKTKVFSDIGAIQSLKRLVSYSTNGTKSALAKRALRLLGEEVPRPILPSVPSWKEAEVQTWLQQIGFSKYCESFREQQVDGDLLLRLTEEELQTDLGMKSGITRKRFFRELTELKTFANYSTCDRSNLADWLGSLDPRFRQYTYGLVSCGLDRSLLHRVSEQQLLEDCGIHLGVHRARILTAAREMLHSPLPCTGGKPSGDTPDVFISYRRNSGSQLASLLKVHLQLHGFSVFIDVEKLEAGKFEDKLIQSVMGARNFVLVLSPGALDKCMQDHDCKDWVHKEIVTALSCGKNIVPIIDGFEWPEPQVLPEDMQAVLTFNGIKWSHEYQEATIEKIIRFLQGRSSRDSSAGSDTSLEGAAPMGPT
Sequence of 6-phosphogluconate dehydrogenase, decarboxylating (Homo sapiens) (P52209 whole entry, looked up): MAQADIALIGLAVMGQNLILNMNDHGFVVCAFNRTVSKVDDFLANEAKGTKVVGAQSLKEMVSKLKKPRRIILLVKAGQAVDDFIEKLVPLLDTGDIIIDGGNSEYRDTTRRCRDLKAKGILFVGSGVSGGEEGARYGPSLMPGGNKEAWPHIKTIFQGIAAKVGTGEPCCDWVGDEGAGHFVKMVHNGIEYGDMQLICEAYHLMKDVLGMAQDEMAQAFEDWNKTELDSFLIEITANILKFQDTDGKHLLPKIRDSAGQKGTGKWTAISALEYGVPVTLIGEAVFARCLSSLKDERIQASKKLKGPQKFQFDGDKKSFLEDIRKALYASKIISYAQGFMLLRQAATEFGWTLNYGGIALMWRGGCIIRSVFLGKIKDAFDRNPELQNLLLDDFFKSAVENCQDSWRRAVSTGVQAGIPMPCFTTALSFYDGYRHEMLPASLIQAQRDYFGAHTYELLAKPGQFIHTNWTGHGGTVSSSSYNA

CCCc1cc(=O)[nH]c(=S)[nH]1
inactive: nuclear beta-catenin stimulation ([1]; at 10 µM) 0.6% | insulin secretion stimulation [2] -0.9% | viability decrease [3] -14.4% | tube area decrease [4] 8.2% | GLP1 secretion stimulation [5] -0.8% | inhibition of viability [6] -19.2% | viability decrease (inhibition) [7] -1.9% | viability decrease (inhibition) [8] -28.7% | inhibition [9] -7.2% | red/green cell ratio (normalised) [10] 1.26 | z-score [12, 25] -0.276 and 0.0359 | remaining NAD [13] 10 nM | luciferase signal [14] 88 AU | log fold change Tl+ flux [15] 0.00762 | log fold change Tl+ flux [16] -0.0326 | log fold change Tl+ flux [17] 0.00637 | log fold change Tl+ flux [18] -0.0214 | log fold change Tl+ flux [19] -0.00439 | log fold change Tl+ flux [20] -0.0158
1.32: normalised cell number [10, 22]
10600 and 9200 and 7970: cell count [11, 24]
1.49 and 1.36 and 2.91: fold change [11, 23]
0.644 and -0.188: z-score [12, 26]
1.05: normalised cell number [10, 21]
0.8%: nuclear beta-catenin stimulation ([1]; stimulation, at 2 µM)

CC1=NS(=O)(=O)c2cc(Cl)ccc2N1
active: viability decrease (inhibition) [7] 8.5%
1.14: normalised cell number [10, 22]
inactive: nuclear beta-catenin stimulation ([1]; at 10 µM) 0.5% | insulin secretion stimulation [2] 1.9% | viability decrease [3] 2.4% | tube area decrease [4] 0.4% | GLP1 secretion stimulation [5] 0.6% | inhibition of viability [6] 26.2% | viability decrease (inhibition) [8] 1.1% | inhibition [9] 4.77% | red/green cell ratio (normalised) [10] 1.18 | z-score [12, 25] -0.405 and -0.0836 | remaining NAD [13] 10 nM | luciferase signal [14] 68 AU | log fold change Tl+ flux [15] -0.0365 | log fold change Tl+ flux [16] 0.0204 | log fold change Tl+ flux [17] -0.0135 | log fold change Tl+ flux [18] -0.00922 | log fold change Tl+ flux [19] 0.0109 | log fold change Tl+ flux [20] 0.00734
0.049 and -0.314: z-score [12, 26]
0.96: normalised cell number [10, 21]
2.4%: nuclear beta-catenin stimulation ([1]; stimulation, at 2 µM)

CC(C[N+](C)(C)C)OC(N)=O (configuration not stated)
1.15: normalised cell number [10, 21]
-1.3%: nuclear beta-catenin stimulation ([1]; stimulation, at 2 µM)
inactive: nuclear beta-catenin stimulation ([1]; at 10 µM) -0.5% | insulin secretion stimulation [2] 0.3% | viability decrease [3] -5.9% | tube area decrease [4] -10% | GLP1 secretion stimulation [5] 0.5% | inhibition of viability [6] -0.4% | viability decrease (inhibition) [7] -11.8% | viability decrease (inhibition) [8] -7.3% | inhibition [9] -9.2% | red/green cell ratio (normalised) [10] 0.97 | z-score [12, 25] -0.399 and 0.646 and 0.598 | remaining NAD [13] 10 nM | luciferase signal [14] 56 AU | log fold change Tl+ flux [15] 0.0115 | log fold change Tl+ flux [16] -0.0155 | log fold change Tl+ flux [17] 0.00848 | log fold change Tl+ flux [18] 0.0156 | log fold change Tl+ flux [19] 0.0122 | log fold change Tl+ flux [20] 0.00284
1.11: normalised cell number [10, 22]
0.843 and -0.822 and 0.416: z-score [12, 26]

COc1ccc(Cl)cc1C(=O)NCCc1ccc(S(=O)(=O)NC(=O)NC2CCCCC2)cc1
1.05: normalised cell number [10, 22]
active: insulin secretion stimulation [2] 28.1% | viability decrease (inhibition) [7] 72.3% | log fold change Tl+ flux [19] 0.142
0.113 and 0.377 and -0.0891: z-score [12, 26]
-0.5%: nuclear beta-catenin stimulation ([1]; stimulation, at 2 µM)
inactive: nuclear beta-catenin stimulation ([1]; at 10 µM) -0.8% | viability decrease [3] 17.8% | tube area decrease [4] 12% | GLP1 secretion stimulation [5] 4.4% | inhibition of viability [6] 20% | viability decrease (inhibition) [8] 14.1% | inhibition [9] 12.3% | red/green cell ratio (normalised) [10] 1.5 | z-score [12, 25] 0.114 and -0.333 and 0.459 | remaining NAD [13] 10 nM | luciferase signal [14] 52 AU | log fold change Tl+ flux [15] 0.0726 | log fold change Tl+ flux [16] 0.0268 | log fold change Tl+ flux [17] 0.0583 | log fold change Tl+ flux [18] 0.027 | log fold change Tl+ flux [20] 0.0874
0.7: normalised cell number [10, 21]

NCCc1ccc(O)c(O)c1
1.44 and 0.87: normalised cell number [10, 22]
inactive: nuclear beta-catenin stimulation ([1]; at 10 µM) 1.1% | insulin secretion stimulation [2] -3% | viability decrease [3] 22.9% | tube area decrease [4] 37.7% | GLP1 secretion stimulation [5] -0.9% | inhibition of viability [6] -9.7% | viability decrease (inhibition) [8] 11.6% | inhibition [9] -4.79% | red/green cell ratio (normalised) [10] 1.02 and 0.85 | z-score [12, 25] -0.31 and 0.319 | remaining NAD [13] 10 nM | log fold change Tl+ flux [15] 0.0174 | log fold change Tl+ flux [16] 0.0459 | log fold change Tl+ flux [17] -0.0022 | log fold change Tl+ flux [18] 0.00996 | log fold change Tl+ flux [19] -0.0871 | log fold change Tl+ flux [20] 0.0238
44 AU (inactive) and 204 AU (active): luciferase signal [14]
0.8%: nuclear beta-catenin stimulation ([1]; stimulation, at 2 µM)
active: viability decrease (inhibition) [7] 79.9%
0.135 and -0.219: z-score [12, 26]
1.41 and 1.02: normalised cell number [10, 21]

CS(=O)(=O)OCCCCOS(C)(=O)=O
1.16: normalised cell number [10, 21]
1.19: normalised cell number [10, 22]
inactive: nuclear beta-catenin stimulation ([1]; at 10 µM) 1.2% | insulin secretion stimulation [2] 0.2% | viability decrease [3] 3.6% | tube area decrease [4] 32.5% | GLP1 secretion stimulation [5] -1.7% | inhibition of viability [6] -1.23% | viability decrease (inhibition) [7] 31.8% | viability decrease (inhibition) [8] -11% | inhibition [9] 1.77% | red/green cell ratio (normalised) [10] 1.02 | fold change ([11]; stronger effect = lower value, cell number ratio, induced over uninduced) 0.955 and 0.888 and 0.86 | z-score [12, 25] -0.182 and -0.283 | remaining NAD [13] 10 nM | luciferase signal [14] 52 AU | log fold change Tl+ flux [15] -0.0118 | log fold change Tl+ flux [16] 0.00156 | log fold change Tl+ flux [17] -0.0136 | log fold change Tl+ flux [18] 0.0198 | log fold change Tl+ flux [19] -0.0312 | log fold change Tl+ flux [20] 0.0365
9740 and 7120 and 8790: cell count [11, 24]
10200 and 8020: cell count ([11]; measured here: total cells without miR-34 induction)
0.6%: nuclear beta-catenin stimulation ([1]; stimulation, at 2 µM)
1.41 and 0.655 and 1.42: fold change [11, 23]
-0.743 and -0.155: z-score [12, 26]

CC12CC3CC(C)(C1)CC(N)(C3)C2
1%: nuclear beta-catenin stimulation ([1]; stimulation, at 2 µM)
1.15: normalised cell number [10, 21]
inactive: nuclear beta-catenin stimulation ([1]; at 10 µM) 2% | insulin secretion stimulation [2] 12% | viability decrease [3] -2.8% | tube area decrease [4] -6.5% | GLP1 secretion stimulation [5] 2.8% | inhibition of viability [6] -5.4% | viability decrease (inhibition) [7] 14.2% | viability decrease (inhibition) [8] 0.65% | inhibition [9] 7.37% | red/green cell ratio (normalised) [10] 0.87 | z-score [12, 25] -0.277 and -0.613 | remaining NAD [13] 10 nM | luciferase signal [14] 40 AU | log fold change Tl+ flux [15] 0.0112 | log fold change Tl+ flux [16] 0.0288 | log fold change Tl+ flux [17] -0.0203 | log fold change Tl+ flux [18] 0.00266 | log fold change Tl+ flux [19] -0.0595 | log fold change Tl+ flux [20] 0.0488
1: normalised cell number [10, 22]
0.678 and -0.28: z-score [12, 26]

Source: PubChem BioAssay
